# Results filed as inconclusive are left out. The source made the active and inactive calls. How the source made its calls: active means hit-call score of the fitted dose curve at least 0.9, where 1 is the maximum; inconclusive means response in the unintended direction; inactive means score below 0.9.
# Tests used:
# [1] = target: Luciferin 4-monooxygenase (Photinus pyralis) (UniProt P08659); assay: CCTE_Simmons_QuantiLum_inhib_2: CCTE's Firefly Luciferase Inhibition Assay, Simmons Lab (AID 2283767);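 on AC50: potency for inhibitors that lower luciferase luminescence relative to DMSO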
# Chain of Luciferin 4-monooxygenase (Photinus pyralis) (P08659 whole entry, looked up): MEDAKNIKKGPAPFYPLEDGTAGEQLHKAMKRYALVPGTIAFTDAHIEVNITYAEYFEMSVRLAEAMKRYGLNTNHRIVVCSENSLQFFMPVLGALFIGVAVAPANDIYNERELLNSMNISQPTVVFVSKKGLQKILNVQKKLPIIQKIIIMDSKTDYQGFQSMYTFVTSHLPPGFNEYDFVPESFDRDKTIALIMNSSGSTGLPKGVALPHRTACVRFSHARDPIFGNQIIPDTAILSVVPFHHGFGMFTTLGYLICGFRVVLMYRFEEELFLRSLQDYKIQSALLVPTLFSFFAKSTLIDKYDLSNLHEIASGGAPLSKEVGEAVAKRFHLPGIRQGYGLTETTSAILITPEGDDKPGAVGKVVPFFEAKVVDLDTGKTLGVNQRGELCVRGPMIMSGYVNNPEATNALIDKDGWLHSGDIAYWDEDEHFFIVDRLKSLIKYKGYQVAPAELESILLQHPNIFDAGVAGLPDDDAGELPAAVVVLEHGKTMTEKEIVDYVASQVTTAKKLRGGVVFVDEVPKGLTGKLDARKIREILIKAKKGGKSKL
# How it was run: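 Cell-free recombinant firefly luciferase (5 ng/well) in 200mM potassium phosphate with 1 mg/ml BSA, 30 min at 37C with 8 concentrations from 5 nM to 87.5 uM [final], 0.5% DMSO. Luminescence read after D-luciferin (150uM)/dATP (147uM) reagent injection, pH 7.8; triplicates.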
# [2] = ACEA_AR_agonist_AUC_viability: ACEA Biosciences xCELLigence Real-Time Cell Analysis on Androgen Receptor Agonism for Viability (AID 2283775);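 on AC50: viability read 80 hours after compound addition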
# How it was run: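 Real-time impedance tracking of 22Rv1 growth, readings every 5 min for 5 h then hourly; area-under-curve viability endpoint at 80 hours, relative to DMSO. Compounds at eight concentrations, 1:4 steps, top 100 uM, n = 2.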
# [3] = ACEA_AR_antagonist_AUC_viability: ACEA Biosciences xCELLigence Real-Time Cell Analysis on Androgen Receptor Antagonism for Viability (AID 2283776);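 further: 22Rv1 human prostate cancer cells growing on impedance electrode plates; hits lower the growth signal relative to DMSO meaning cytotoxicity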
# How it was run: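 Viability endpoint from label-free cell-index monitoring: 22Rv1 cultures treated with an eight-point 1:4 dilution series starting at 100 uM final, AUC at 80 h fitted against DMSO.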
# [4] = ACEA_ER_AUC_viability: ACEA Biosciences xCELLigence Real-Time Cell Analysis on Estrogen Receptor Agonism for Viability (AID 2283782);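 further: continuous compound exposure with impedance area under curve over 80 h; hit means loss of impedance signal meaning reduced cell growth or viability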
# How it was run: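 T-47D human breast cells in phenol red-free RPMI1640 with 10% charcoal-stripped FBS were dosed with an 8-point 1:4 dilution series from 100 uM top final concentration, in duplicate. Impedance-based growth was followed for 80 h; AUC analysed versus DMSO.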
# AR (gene 367) = AR (gene 367) (UniProt P10275); assay: ACEA_AR_agonist_80hr: ACEA Biosciences xCELLigence Real-Time Cell Analysis on Androgen Receptor Agonism for Proliferation (AID 2283783);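 further: hits increase impedance growth signal above DMSO baseline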
# Chain of AR (gene 367) (P10275 whole entry, looked up): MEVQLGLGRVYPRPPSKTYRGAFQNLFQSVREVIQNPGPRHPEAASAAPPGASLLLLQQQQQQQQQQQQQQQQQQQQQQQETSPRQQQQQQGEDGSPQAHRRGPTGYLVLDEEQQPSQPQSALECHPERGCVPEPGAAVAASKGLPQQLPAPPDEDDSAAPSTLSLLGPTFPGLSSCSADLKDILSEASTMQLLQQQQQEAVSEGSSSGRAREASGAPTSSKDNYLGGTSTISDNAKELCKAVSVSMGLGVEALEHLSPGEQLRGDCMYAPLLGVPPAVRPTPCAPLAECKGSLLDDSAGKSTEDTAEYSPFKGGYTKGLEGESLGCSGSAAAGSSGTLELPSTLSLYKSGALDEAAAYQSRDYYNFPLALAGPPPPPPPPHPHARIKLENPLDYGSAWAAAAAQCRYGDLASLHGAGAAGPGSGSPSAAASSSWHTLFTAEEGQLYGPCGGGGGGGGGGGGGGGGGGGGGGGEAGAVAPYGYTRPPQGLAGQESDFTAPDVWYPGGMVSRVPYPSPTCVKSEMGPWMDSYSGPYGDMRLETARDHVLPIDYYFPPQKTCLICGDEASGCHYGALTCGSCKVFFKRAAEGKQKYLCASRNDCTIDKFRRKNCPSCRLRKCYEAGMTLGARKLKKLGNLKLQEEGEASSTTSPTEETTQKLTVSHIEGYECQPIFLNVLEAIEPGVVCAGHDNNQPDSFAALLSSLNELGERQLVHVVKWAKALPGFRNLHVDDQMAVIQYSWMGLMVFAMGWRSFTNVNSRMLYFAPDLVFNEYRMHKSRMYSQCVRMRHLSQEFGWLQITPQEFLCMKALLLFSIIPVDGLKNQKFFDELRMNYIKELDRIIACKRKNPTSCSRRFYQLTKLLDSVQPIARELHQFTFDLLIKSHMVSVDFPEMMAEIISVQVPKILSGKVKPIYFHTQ
# How it was run: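 22Rv1 human prostate cancer cells were seeded after preconditioning in assay medium and monitored overnight, then dosed in an eight-point 1:4 dilution series from 100 uM (≤0.5% DMSO). Impedance-based growth was read at 80 h, gain-of-signal versus DMSO.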
# [5] = test system: chicken Androgen Receptor (AR), gene 422165; assay: ATG_chAR_XSP1: Attagene TRANS-FACTORIAL Multi-Species (XSP1) HepG2 Assay for chicken Androgen Receptor (AR) (AID 2283768)
# How it was run: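 HepG2 cells transiently transfected with multiplexed GAL4-UAS reporter units expressing chimeric chicken AR-Gal4; 3 nM 6-alpha-fluorotestosterone for partial AR stimulation; 24 h after dosing, reporter mRNA by RT-PCR and capillary electrophoresis, gain-of-signal versus DMSO.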
# [6] = test system: zebrafish Androgen Receptor (AR), gene 100005148; assay: ATG_zfAR_XSP1: Attagene TRANS-FACTORIAL Multi-Species (XSP1) HepG2 Assay for zebrafish Androgen Receptor (AR) (AID 2283771)
# How it was run: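 HepG2 cells were transiently transfected with a zebrafish AR-GAL4 reporter system and partially stimulated with 3 nM 6-alpha-fluorotestosterone. Reporter mRNA was measured after 24 h dosing by RT-PCR with capillary electrophoresis, and gain-of-signal was fitted relative to DMSO.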
# [7] = target: zebrafish Estrogen Receptor (ESR1), esr1 (gene 259252) (UniProt P57717); assay: ATG_zfER1_XSP1: Attagene TRANS-FACTORIAL Multi-Species (XSP1) HepG2 Assay for zebrafish Estrogen Receptor (ESR1) (AID 2283772)
# Chain of zebrafish Estrogen Receptor (ESR1), esr1 (gene 259252) (P57717 whole entry, looked up, the tested form may be a part): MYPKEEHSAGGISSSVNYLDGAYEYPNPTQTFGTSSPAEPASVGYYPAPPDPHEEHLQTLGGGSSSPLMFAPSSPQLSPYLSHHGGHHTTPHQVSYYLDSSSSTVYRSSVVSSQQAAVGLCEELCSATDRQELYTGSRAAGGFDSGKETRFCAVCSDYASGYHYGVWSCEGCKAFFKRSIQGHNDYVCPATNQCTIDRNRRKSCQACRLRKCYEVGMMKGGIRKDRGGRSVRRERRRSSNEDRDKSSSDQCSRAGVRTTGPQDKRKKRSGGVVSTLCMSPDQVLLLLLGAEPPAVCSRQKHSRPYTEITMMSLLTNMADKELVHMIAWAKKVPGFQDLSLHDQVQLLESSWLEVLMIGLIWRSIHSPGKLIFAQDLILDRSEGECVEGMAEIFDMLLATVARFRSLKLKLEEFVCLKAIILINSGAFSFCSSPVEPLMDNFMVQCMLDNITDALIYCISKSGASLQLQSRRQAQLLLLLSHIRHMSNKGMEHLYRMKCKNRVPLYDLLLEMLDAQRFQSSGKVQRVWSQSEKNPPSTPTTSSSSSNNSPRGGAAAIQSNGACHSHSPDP
# How it was run: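 Exogenous chimeric receptor-GAL4 activity is measured in transiently transfected human HepG2 liver cells after 24 h compound exposure. Reporter transcripts are detected by RT-PCR and fluorescent capillary electrophoresis, analysed for signal gain relative to DMSO.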
# [8] = test system: zebrafish Estrogen Receptor (ESR2B), gene 317733; assay: ATG_zfER2b_XSP1: Attagene TRANS-FACTORIAL Multi-Species (XSP1) HepG2 Assay for zebrafish Estrogen Receptor (ESR2B) (AID 2283773)
# How it was run: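 HepG2 cells transiently transfected with multiple GAL4-UAS reporter units expressing chimeric zebrafish ER2b-Gal4; 24 h chemical exposure with 3 nM 6-alpha-fluorotestosterone present. Reporter mRNA measured by RT-PCR and capillary electrophoresis; gain of signal fitted versus DMSO.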
# [9] = test system: frog Estrogen Receptor (ESR2), gene 100174814; assay: ATG_frER2_XSP1: Attagene TRANS-FACTORIAL Multi-Species (XSP1) HepG2 Assay for frog Estrogen Receptor (ESR2) (AID 2283774)
# How it was run: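 HepG2 cells transiently transfected with GAL4-UAS multiplexed reporter units expressing chimeric NR-Gal4 proteins; reporter mRNA measured 24 h after dosing by RT-PCR, FAM labeling, HpaI digestion and capillary electrophoresis. Gain-of-signal relative to DMSO; 3 nM 6-alpha-fluorotestosterone present.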
# [10] = test system: frog Estrogen Receptor (ESR1), gene 398734; assay: ATG_frER1_XSP1: Attagene TRANS-FACTORIAL Multi-Species (XSP1) HepG2 Assay for frog Estrogen Receptor (ESR1) (AID 2283777)
# How it was run: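 Read-out: fluorescent reporter mRNA via RT-PCR, HpaI digestion and capillary electrophoresis, after 24 h chemical exposure of transiently transfected human HepG2 cells expressing exogenous NR-Gal4 chimeras. DMSO served as baseline for positive-direction fitting.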
# [11] = test system: zebrafish Estrogen Receptor (ESR2A), gene 317734; assay: ATG_zfER2a_XSP1: Attagene TRANS-FACTORIAL Multi-Species (XSP1) HepG2 Assay for zebrafish Estrogen Receptor (ESR2A) (AID 2283778)
# How it was run: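 HepG2 cells transiently transfected with multiplexed GAL4-UAS reporter units and chimeric NR-GAL4 receptors; 24 h compound exposure with 3 nM 6-alpha-fluorotestosterone present. Reporter mRNA quantified by RT-PCR and capillary electrophoresis, gain-of-signal fitted relative to DMSO.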
# [12] = target: chicken Estrogen Receptor (ESR1), ESR1 (gene 396099) (UniProt P06212); assay: ATG_chERa_XSP1: Attagene TRANS-FACTORIAL Multi-Species (XSP1) HepG2 Assay for chicken Estrogen Receptor (ESR1) (AID 2283779)
# Chain of chicken Estrogen Receptor (ESR1), ESR1 (gene 396099) (P06212 whole entry, looked up, the tested form may be a part): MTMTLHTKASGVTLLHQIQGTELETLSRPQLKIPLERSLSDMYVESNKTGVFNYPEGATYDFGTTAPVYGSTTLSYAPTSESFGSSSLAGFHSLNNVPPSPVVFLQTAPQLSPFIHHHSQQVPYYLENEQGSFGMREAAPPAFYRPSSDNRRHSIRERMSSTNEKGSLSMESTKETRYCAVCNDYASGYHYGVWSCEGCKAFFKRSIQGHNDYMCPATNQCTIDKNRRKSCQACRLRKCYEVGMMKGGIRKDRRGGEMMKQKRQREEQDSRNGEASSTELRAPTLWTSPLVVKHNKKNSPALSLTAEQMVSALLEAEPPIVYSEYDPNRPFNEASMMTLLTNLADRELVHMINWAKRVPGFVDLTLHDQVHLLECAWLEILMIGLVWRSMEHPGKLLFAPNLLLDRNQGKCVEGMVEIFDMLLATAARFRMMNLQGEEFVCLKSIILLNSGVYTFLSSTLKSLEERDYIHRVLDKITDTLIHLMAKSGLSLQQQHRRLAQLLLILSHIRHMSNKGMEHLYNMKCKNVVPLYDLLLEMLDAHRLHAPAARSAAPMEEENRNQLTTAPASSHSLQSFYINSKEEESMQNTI
# How it was run: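 HepG2 cells transiently transfected with multiplexed GAL4-UAS reporter units expressing chimeric NR-Gal4 proteins; 3 nM 6-alpha-fluorotestosterone present. Reporter mRNA measured 24 h after dosing by RT-PCR, FAM labelling, HpaI digest and capillary electrophoresis; gain of signal versus DMSO.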
# [13] = target: Estrogen receptor (Homo sapiens) (UniProt P03372); assay: ATG_hERa_XSP1: Attagene TRANS-FACTORIAL Multi-Species (XSP1) HepG2 Assay for human Estrogen Receptor (ESR1) (AID 2283780)
# Chain of Estrogen receptor (Homo sapiens) (P03372 whole entry, looked up, the tested form may be a part): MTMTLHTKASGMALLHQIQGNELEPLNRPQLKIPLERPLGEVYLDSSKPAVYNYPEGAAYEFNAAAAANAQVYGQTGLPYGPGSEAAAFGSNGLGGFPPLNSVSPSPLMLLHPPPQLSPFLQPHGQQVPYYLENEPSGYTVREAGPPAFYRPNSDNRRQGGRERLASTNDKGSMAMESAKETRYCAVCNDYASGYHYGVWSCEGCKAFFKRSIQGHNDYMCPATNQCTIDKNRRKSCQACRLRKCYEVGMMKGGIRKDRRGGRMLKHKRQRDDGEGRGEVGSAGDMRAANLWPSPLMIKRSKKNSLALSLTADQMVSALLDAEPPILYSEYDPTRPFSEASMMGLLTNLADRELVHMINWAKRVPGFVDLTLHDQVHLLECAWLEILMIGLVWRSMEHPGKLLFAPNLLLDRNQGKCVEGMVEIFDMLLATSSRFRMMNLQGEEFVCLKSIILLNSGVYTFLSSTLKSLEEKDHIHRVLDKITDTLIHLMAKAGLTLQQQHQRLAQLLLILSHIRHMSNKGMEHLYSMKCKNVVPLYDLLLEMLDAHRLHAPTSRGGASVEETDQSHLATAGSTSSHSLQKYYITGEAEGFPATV
# How it was run: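 HepG2 cells transiently transfected with GAL4-UAS reporter units and chimeric NR-Gal4 constructs; 24 h after dosing, reporter mRNA quantified by RT-PCR and capillary electrophoresis. Medium contained 3 nM 6-alpha-fluorotestosterone; activity fitted as gain-of-signal versus DMSO.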
# [14] = test system: turtle Estrogen Receptor (ESR1), gene 101933533; assay: ATG_trERa_XSP1: Attagene TRANS-FACTORIAL Multi-Species (XSP1) HepG2 Assay for turtle Estrogen Receptor (ESR1) (AID 2283781)
# How it was run: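 HepG2 cells transiently transfected with GAL4-UAS reporter units and chimeric NR-Gal4 constructs, dosed for 24 h with 3 nM 6-alpha-fluorotestosterone present. Reporter mRNA was quantified by RT-PCR, fluorescent labelling and capillary electrophoresis, with gain of signal fitted relative to DMSO.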
# [15] = ArunA_NOG_NucleusCount: ArunA Biomedical's Neurite Outgrowth (NOG) Assay for Nucleus Count (AID 2283756)
# How it was run: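 Human H9-derived differentiated neurons were exposed for 48 h right after seeding. Hoechst-stained nuclei gated by size and intensity were counted by automated high-content imaging as viable neurons. Loss of signal vs DMSO.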
# [16] = ArunA_NOG_NeuritesPerNeuron: ArunA Biomedical's Neurite Outgrowth (NOG) Assay for Neurites Per Neuron (AID 2283758)
# How it was run: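 Differentiated human H9-derived neurons exposed to chemicals for 48 h from seeding, then stained with Hoechst and βIII-tubulin/DyLight 488. Automated imaging counted neurites (processes >10 um) per valid neuron; loss of signal versus DMSO scored.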
# [17] = STM_H9_NormalizedViability: Cytotoxicity Assessment at 120 hours in the Stemina devTOX quickPredict H9 human embryonic stem cell (hESC)-based Assay (AID 2283784)
# How it was run: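 Pluripotent H9 hESCs were exposed, with chemical and media replaced every 24 h. Viability was read by CellTiter-Fluor fluorescence, background-corrected and normalized to the 0.1% DMSO neutral control per plate. Loss of signal was fitted.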
structure (smiles),measurement,setting,value
CCOP(=O)(OCC)Oc1nc(Cl)c(Cl)cc1Cl,outcome,[1],inactive
same,AC50,[2],72.4 µM (active)
same,AC50,[3],72.7 µM (active)
same,AC50,[4],68.3 µM (active)
same,outcome,AR (gene 367),inactive
COC(=O)NS(=O)(=O)c1ccc(N)cc1,AC50,[1],0.149 µM (active)
same,outcome,[3],inactive
same,outcome,[4],inactive
CC(C)NC(=O)N1CC(=O)N(c2cc(Cl)cc(Cl)c2)C1=O,outcome,[5],inactive
same,outcome,[6],inactive
same,outcome,[7],inactive
same,AC50,[8],100 µM (active)
same,AC50,[9],100 µM (active)
same,AC50,[2],11.2 µM (active)
same,AC50,[10],100 µM (active)
same,outcome,[11],inactive
same,outcome,[12],inactive
same,AC50,[13],10.3 µM (active)
same,AC50,[14],41.4 µM (active)
same,outcome,[4],inactive
COC(=O)NC(=S)Nc1ccccc1NC(=S)NC(=O)OC,outcome,[1],inactive
same,AC50,[2],18.3 µM (active)
same,AC50,[3],21.6 µM (active)
CC(C)C1(C)N=C(c2ncccc2C(=O)O)NC1=O (stereo unspecified),outcome,[15],inactive
same,outcome,[16],inactive
same,outcome,[2],inactive
same,outcome,[3],inactive
same,outcome,[17],inactive
CC(C)(C)C(=O)C(Oc1ccc(Cl)cc1)n1cncn1 (stereo unspecified),outcome,[2],inactive
same,outcome,[3],inactive
same,outcome,[17],inactive
CCCN(CC)CC1COC2(CCC(C(C)(C)C)CC2)O1 (stereo unspecified),AC50,[2],77.3 µM (active)
same,AC50,[3],77.7 µM (active)
same,AC50,[4],81 µM (active)
same,outcome,[17],inactive
Cc1ccc(N=CN(C)C=Nc2ccc(C)cc2C)c(C)c1,AC50,[2],14.5 µM (active)
same,AC50,[3],17.6 µM (active)
same,AC50,[4],50 µM (active)
OC(c1ccc(Cl)cc1)(c1ccc(Cl)cc1)C(Cl)(Cl)Cl,AC50,[2],14.5 µM (active)
same,AC50,[3],13 µM (active)
same,AC50,[4],26.4 µM (active)
CC(C)N1C(=O)c2ccccc2NS1(=O)=O,outcome,[2],inactive
same,outcome,[3],inactive
same,outcome,[4],inactive
Clc1cccc(C(Cl)(Cl)Cl)n1,outcome,[2],inactive
same,outcome,[3],inactive
same,outcome,[4],inactive
same,outcome,[17],inactive
C=C(C)CN(CC)c1c([N+](=O)[O-])cc(C(F)(F)F)cc1[N+](=O)[O-],AC50,[2],73 µM (active)
same,AC50,[3],50 µM (active)
CCCCC(C#N)(Cn1cncn1)c1ccc(Cl)cc1 (stereo unspecified),AC50,[2],83.1 µM (active)
same,AC50,[3],79 µM (active)
same,outcome,[4],inactive
same,AC50,[17],56 µM (active)
COC(=O)N(C(=O)N1CO[C@@]2(C(=O)OC)Cc3cc(Cl)ccc3C2=N1)c1ccc(OC(F)(F)F)cc1,AC50,[2],18.3 µM (active)
same,AC50,[3],18.5 µM (active)
same,AC50,[4],69.2 µM (active)
COc1cc(OC)nc(NC(=O)NS(=O)(=O)c2ncccc2OCC(F)(F)F)n1,outcome,[2],inactive
same,outcome,[17],inactive
CCSC(=O)N1CCCCCC1,outcome,[2],inactive
same,outcome,[3],inactive
same,outcome,[4],inactive
Cc1cc(C)nc(Nc2ccccc2)n1,outcome,[2],inactive
same,outcome,[3],inactive
same,outcome,[4],inactive
same,outcome,[17],inactive
CCCCC(O)(Cn1cncn1)c1ccc(Cl)cc1Cl (stereo unspecified),AC50,[2],69.8 µM (active)
same,AC50,[3],50 µM (active)
same,AC50,[4],75.5 µM (active)
same,outcome,AR (gene 367),inactive
same,AC50,[17],78.3 µM (active)

# Source: PubChem BioAssay (EPA / NIEHS)
